# Data from PubChem BioAssay AID430 (Sanford-Burnham Center for Chemical Genomics, 2006).
# Screen size: about 63,000 compounds; about 1,100 (1.7%) were called active. Many of the other results were omitted from the sample, so actives are more common in it than they were. Potency and affinity values are given separately. Values without a mark were called inactive. No stated cut-off is given here; in the data, active means cytotoxicity above about 50%; inactive means the rest.
# Experiment: HPDE-C7 pancreatic duct cell viability loss – fluorescence, HTS (AID 430);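 further: cells exposed to compound for 48 hours before viability readout; 0% = vehicle and 100% = reference cytotoxic drug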
# Settings: HPDE-C7 pancreatic duct cells viability, at 10 µM, hits give high values
row,SMILES,cytotoxicity
1,N#CCCn1cc(C(CC(=O)c2ccc(Br)cc2)C(=O)O)c2ccccc21 (stereo unspecified),-21.4%
2,Cc1cccc(OCCC(=O)Nc2ccc(S(=O)(=O)N3CCCC3)cc2)c1,-7%
3,Cc1c(C(=O)OCCOC(C)C)[nH]c2c1C(=O)CC(C)(C)C2,-12%
4,O=C(CCn1c(=O)oc2ccccc21)N1CCCCCC1,10.9%
5,CN(c1ccc(C(=O)NCc2ccccc2)cc1)S(C)(=O)=O,-26.5%
6,CCOC(=O)C1CCCN(C(=O)CCC(=O)Nc2ccc3nc(N4CCOCC4)cc(C)c3c2)C1 (stereo unspecified),9.9%
7,Cc1nn(CCO)c2c1C(=O)CCC2,-9.1%
8,CCn1c(CN2CCCCCC2=O)nnc1SCc1cnc(-c2ccccc2)s1,4.1%
9,CCN1CCN(c2ncc3c(n2)CC(c2cc(OC)c(OC)c(OC)c2)CC3=O)CC1 (stereo unspecified),58.9% (active)
10,Cc1ccc(S(=O)(=O)Cn2nnnc2C(C(C)C)N2CCN(Cc3ccco3)CC2)cc1 (stereo unspecified),-0.6%
11,O=C(Nc1nnc(C2CC2)o1)c1ccc(S(=O)(=O)N2CCCc3ccccc32)cc1,73.6% (active)
12,CC(C)=C(C#N)c1nc2ccccc2s1,-8.8%
13,Cc1cccc(-c2nnn(CC/C(N)=N/O)n2)c1,2.8%
14,Cc1nn(C)c(C)c1S(=O)(=O)N1CCCC(C(=O)NCC2COc3ccccc3O2)C1 (stereo unspecified),-4%
15,Cn1cc(/C=N/n2cnc3sc4c(c3c2=O)CCCC4)c2ccccc21,21.2%
16,O=C1CCCC2=C1C(c1cccc(Br)c1)n1nc(-c3ccco3)nc1N2 (stereo unspecified),-0.5%
17,O=S(=O)(Nc1cccnc1)c1ccc2c(c1)OCCO2,-9.7%
18,O=C(Nc1ccccn1)c1cccnc1,0.9%
19,O=C(c1cc2ccccc2cc1OCC(O)CN1CCCCC1)N1CCCCC1 (stereo unspecified),-0.7%
20,Cc1nn(CCCNC(=O)C2CCCO2)cc1Br (stereo unspecified),-8.3%
21,COc1ccccc1NC(=O)N(Cc1ccco1)Cc1cc2c(C)ccc(C)c2[nH]c1=O,22.4%
22,Cc1ccccc1S(=O)(=O)Cc1ccc(C(=O)N2CCN(c3ccc(F)cc3)CC2)o1,-10%
23,CCCCOC(=O)CSC1=C(C#N)C(c2ccc3c(c2)OCO3)CC(=O)N1 (stereo unspecified),28.6%
24,N#Cc1c(NC(=O)CSc2nnc(-c3ccncc3)n2CC2CCCO2)sc2c1CCCC2 (stereo unspecified),4.8%

row,SMILES,cytotoxicity
1,CCOC(=O)C1=C(c2ccccc2)Nc2ncnn2C1c1ccccn1 (stereo unspecified),-3.2%
2,CCOC(=O)N1CCN(S(=O)(=O)c2ccc(C(=O)Nc3nc4ccc(F)cc4s3)cc2)CC1,-8%
3,Cc1ccc(C(=O)Nc2ccccc2N2CCN(C(=O)C(C)C)CC2)cc1C,-15%
4,Cc1cc(=O)[nH]c(/N=C(\N)Nc2cccc3ccccc23)n1,0.5%
5,COc1ccc(C2=Nn3c(nnc3-c3ccccn3)SC2)cc1OC,-0.7%
6,Cc1ccccc1Cc1c(C)nc2c(C(=O)N3CCN(Cc4ccc5c(c4)OCO5)CC3)cnn2c1C,-6.7%
7,CC(C)c1ccc2c(c1)C(=O)NC(C)(C)C2,1.8%
8,O=C1NC(NS(=O)(=O)c2ccccc2)(C(F)(F)F)C(=O)N1Cc1cccnc1 (stereo unspecified),-8.4%
9,O=C(c1cc2sccc2n1Cc1ccccc1)N1CCc2ccccc21,9.3%
10,O=C(OCc1cc2ccccc2[nH]c1=O)c1ccco1,20.9%
11,Cc1ccc(C(=O)C2=C(O)C(=O)N(c3ncccn3)C2c2cccc(Cl)c2)o1 (stereo unspecified),22.7%
12,Nc1ccc(-c2cc(N)n(-c3ccccc3)n2)cc1,14.8%
13,c1coc(CNc2nc3sc4c(c3c3ncnn23)CCCC4)c1,-5.5%
14,COc1cccc(-c2nc(NC(C)C)c3ccccc3n2)c1O,23.8%
15,CC(C)C(c1nnnn1CC1CCCO1)N1CCN(Cc2ccc3c(c2)OCO3)CC1 (stereo unspecified),-3.2%
16,COc1ccc(-c2noc(C)c2-c2ccc3ccccc3n2)c(O)c1,48.2%
17,CCCn1c(=O)c(C(=O)Nc2nnc(C)s2)c(O)c2ccccc21,75.2% (active)
18,CCOC(=O)CSc1nc2cc(C(=O)N3CCC(C(N)=O)CC3)ccc2c(=O)n1-c1ccccc1,-8.3%
19,CCOC(=O)c1[nH]c2ccc(Br)cc2c1NC(=O)CCN1CCCCC1,0.6%
20,Clc1ccc(-n2nnnc2-c2ccccc2)cc1,-17.1%
21,CCOc1cccc(C(=O)Nc2cccc(-c3nc4ncccc4o3)c2C)c1,4.2%
22,CCOC(=O)CSC1=C(C#N)C(c2ccc3c(c2)OCO3)CC(=O)N1 (stereo unspecified),43.8%
23,Cc1cc(-c2csc(NC(=O)c3ccc(=O)n(C)n3)n2)c(C)n1CC1CCCO1 (stereo unspecified),-8.1%
24,COc1cc(-c2nnc(COc3ccc4cc(Br)ccc4c3)o2)cc(OC)c1OC,78.6% (active)

row,SMILES,cytotoxicity
1,COCCN1C=C(C(=O)OC)C(c2ccc(OC)c(OC)c2)C(C(=O)OC)=C1,-14.4%
2,CCN(CCN(C)C)C(=O)Cn1ncc2c1-c1cc(C)ccc1OC2,-7.1%
3,COc1cc2c(=O)n(-c3ccc(C)cc3)c(=O)n(CC(=O)c3ccc4c(c3)OCO4)c2cc1OC,6.8%
4,COc1ccc(-c2cn3c(n2)CCC3)cc1,14.1%
5,CC(=O)Nc1cc(C(F)(F)F)ccc1N1CCOCC1,14.9%
6,CC(=O)N1CC=C2C(C#N)=C(N)C(C#N)(C#N)[C@H](c3ccoc3)[C@H]2C1,9.7%
7,COc1ccc(N(C)S(=O)(=O)c2cccc3cccnc23)c(OC)c1,51.4% (active)
8,COCC(C)NC(=O)CCS(=O)(=O)c1nc(-c2ccc(OC)cc2)cc(C(F)(F)F)n1 (stereo unspecified),66.1% (active)
9,COc1cccc(-c2cc(C(F)(F)F)nc(N3CCOCC3)n2)c1,-14%
10,COc1ccccc1NC(=O)C1=C(C)NC(SCC(=O)c2ccccc2)=C(C#N)C1c1ccco1 (stereo unspecified),33.9%
11,CCOC(=O)c1[nH]c2ccc(OCC)cc2c1NC(=O)CN1CCN(c2ccccn2)CC1,8.8%
12,CCCc1cc(=O)oc2cc(C)cc(OC(=O)c3ccco3)c12,11.7%
13,CCc1[nH]nc2c1C(c1ccc(Br)s1)C(C#N)=C(N)O2 (stereo unspecified),-2.9%
14,O=c1c2ccccc2nc(SCc2ccccc2)n1Cc1ccco1,8.4%
15,CCC(=O)Nc1c(C#N)c2nc3ccccc3nc2n1C1CCCCC1,2%
16,CCOC(=O)C1=C(CSc2nc(-c3ccncc3)ccc2C#N)OC(N)=C(C#N)C1c1cccnc1 (stereo unspecified),4%
17,Cc1cc(NC(=O)c2cc3n(n2)C(C(F)(F)F)CC(c2ccc(Cl)c(Cl)c2)N3)no1 (stereo unspecified),2.8%
18,COc1ccc(C2C=C(c3ccccc3)Nc3nnnn32)cc1 (stereo unspecified),-3.3%
19,CN1CCCN(CC(O)COCc2cccs2)CC1 (stereo unspecified),0.9%
20,COc1ccc(NC(=O)c2nc[nH]c2C(=O)Nc2ccccc2C)cc1,55.3% (active)
21,Cc1[nH]nc2c1C(Cc1ccccc1)C(C#N)=C(N)O2 (stereo unspecified),-12.3%
22,Cc1cccc(N2CCN(C(=O)c3ccncc3)CC2C)c1 (stereo unspecified),-2.2%
23,Cn1c(-c2ccc(F)cc2)cnc1NCc1ccccc1,-16.5%
24,Cc1cccc2cc(C#N)c(SCC(=O)N3CCC(C)CC3)nc12,8.5%

row,SMILES,cytotoxicity
1,O=C(NCc1cccnc1)C1CC(c2ccc(F)cc2)=NO1 (stereo unspecified),-10.8%
2,CC1(C)Cc2c(c(=S)nc(-c3ccccc3)n2CCN2CCOCC2)CO1,-21.2%
3,Cc1ccccc1-n1c(SC/C(O)=C(\C#N)c2nc3ccccc3[nH]2)nnc1-c1ccncc1,-17.8%
4,COc1ccc(N2CCN(C(=O)c3cn(C)c(=O)c4c3c3ccccc3n4C)CC2)cc1,10.1%
5,CCCCCn1c(N(C)Cc2ccccc2)nc2c1c(=O)[nH]c(=O)n2C,-0.6%
6,Cc1cc(NC(=O)CCCS(=O)(=O)c2nc(-c3cccs3)cc(C(F)(F)F)n2)no1,3.6%
7,Cc1c(C(=O)OC(C)C)[nH]c2c1C(=O)CC(C)(C)C2,-0.2%
8,c1ccc(OCc2nn3c(Cn4nnc5ccccc54)nnc3s2)cc1,-15.5%
9,Cc1nc(N)sc1-c1csc(Nc2ccccn2)n1,-12.4%
10,O=C(CN1C(=O)CSC1=O)NCc1ccccc1,8.1%
11,Cc1cc(C)c2[nH]c(=O)c(C(c3nnnn3C3CCCC3)N3CCOCC3)cc2c1 (stereo unspecified),-7.3%
12,Cc1ccsc1-c1nc(CSCC(=O)NCc2ccc3c(c2)OCO3)c(C)o1,5.8%
13,CCN(CC)CCn1c(OC)cc(=O)[nH]c1=O,-2.5%
14,COC(=O)c1ccc2c(=O)n(CCCN3CCOCC3)c(=S)[nH]c2c1,2.7%
15,CCOc1ccc(N2CC(C(=O)Nc3ccccc3OC)CC2=O)cc1 (stereo unspecified),-2.5%
16,CC1=C(C(=O)NCc2ccccc2)C(c2ccc(C)o2)n2ncnc2N1 (stereo unspecified),-15%
17,c1ccc(-c2noc(CN3CCN(c4ccccc4)CC3)n2)cc1,-1.5%
18,CCCc1nc(SCC(=O)N2CCc3ccccc32)c2c(=O)n(C)c(=O)n(C)c2n1,5.3%
19,CCOCCCn1c(=S)[nH]c2cc(C(=O)NCCN(CC)CC)ccc2c1=O,1.7%
20,N#CC1=C(N)Oc2cc(N)ccc2C1C1CC=CCC1 (stereo unspecified),59.8% (active)
21,CC1=CC(c2ccccc2)n2nc(N3C(=O)c4ccccc4C3=O)nc2N1 (stereo unspecified),-0.7%
22,Cc1nn(-c2ccccc2)c(C)c1C(=O)OC/C(O)=C(\C#N)c1nc2ccccc2[nH]1,7.4%
23,COc1ccc(OC)c(S(=O)(=O)N(C)CC(=O)Nc2ccc3c(c2)OCCO3)c1,-1.4%
24,O=S(=O)(Nc1ccc2c(c1)OCCO2)c1ccc2oc3ccccc3c2c1,83.9% (active)
